The record followed here is PubChem BioAssay (Tox21).

The target in test [1] is Thyrotropin receptor (Homo sapiens) (UniProt P16473). Nature of the test: qHTS assay to identify small molecule antagonists of the thyroid stimulating hormone receptor (TSHR) signaling pathway (AID 1259385; calls by dose curve; note: nearly all actives have a fitted effect of over 20% in size). The method, boiled down:
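TSHR-HEK293 cells (800/well) plated 18 h, then compounds with Ro20-1724 and TSH at 1.5 ng/mL final, 30 min at room temperature. cAMP quantified by HTRF (cAMP-d2/anti-cAMP-cryptate, 1 h); 15 concentrations in triplicate.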

Test [2] is described as follows: qHTS assay to identify small molecule agonists of the estrogen receptor alpha (ER-alpha) signaling pathway in the presence of an antagonist - cell viability counter screen (AID 1259386).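 Note: series mostly up to about 92 µM; cells exposed to compounds for 22 h at 37 °C before the viability read; nearly all actives have a fitted effect of over 30% in size.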 The method, boiled down: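 Cytotoxicity was measured in parallel with the ERE-luciferase agonist screen, in the same wells. The cells were VM7Luc4E2, which endogenously express ER-alpha, and treatment was with compounds plus 10.0nM ICI-182,780 for 22hr.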

In test [3] the target is Progesterone receptor (Homo sapiens) (UniProt P06401). Nature of the test: qHTS assay to identify small molecule agonists of the progesterone receptor (PR) signaling pathway (AID 1346784; calls by dose curve; note: nearly all actives have a fitted effect of over 30% in size; note: potency is the fitted concentration of half-maximal effect). The method, boiled down:
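The screen uses PR-UAS-bla HEK 293T cells in charcoal-stripped serum (2%). Compounds are applied for 16 hr at 37C after a 6 hr pre-incubation, and reporter activity is detected with a FRET beta-lactamase substrate after 2 hr at room temperature.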

The target is the same in test [4]. Nature of the test: qHTS assay to identify small molecule antagonists of the progesterone receptor (PR) signaling pathway (AID 1346795; active = well fitted inhibition curve with a large enough effect in the signal ratio in the repeat runs, not every such curve was filed as active; the % refers to the signal ratio). The method, boiled down:
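After 6 hr plating at 37C in 2% stripped-serum medium, PR-UAS-bla HEK293T cells got compounds, then 1 nM R5020. Sixteen hours later, LiveBLAzer substrate was applied for 2 hr at room temperature and fluorescence was recorded.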

Test [5] is described as follows: qHTS assay to identify small molecule agonists of the progesterone receptor (PR) signaling pathway - cell viability counter screen (AID 1346799; calls by dose curve; note: nearly all actives have a fitted effect of over 45% in size). The method, boiled down:
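Viability was scored by ATP luminescence (CellTiter-Glo, 30 min, room temperature) in the same wells used for the reporter readout, after 16 hr compound exposure of PR-UAS-bla HEK293T cells.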

Test [6] can be described thus: qHTS assay to identify small molecule agonists of the TGF-beta/Smad signaling pathway - cell viability counter screen (AID 1346829). Note: top concentration of the series differs between compounds; nearly all actives have a fitted effect of over 45% in size. The method, boiled down: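 CellTiter-Glo luminescence readout; SBE-bla HEK 293T cells, overnight plating, compound 5 hr at 37 C/5% CO2, then bla substrate 2 hr RT, then CellTiter-Glo 30 min RT.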
Test [7] in a line: qHTS assay to identify small molecule agonists of the TGF-beta/Smad signaling pathway (AID 1346859; active = well fitted activation curve with a large enough effect in the signal ratio in the repeat runs, not every such curve was filed as active; the % refers to the signal ratio; note: series mostly up to about 77 µM). The method, boiled down:
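Dual-wavelength fluorescence (460/530 nm emission) quantified beta-lactamase expression under the Smad binding element in HEK 293T cells following 5 hr compound treatment at 37 C.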

Test [8] can be described thus: Human pregnane X receptor (PXR) small molecule agonists, qHTS cell viability counter screen (AID 1346977). Note: nearly all actives have a fitted effect of over 50% in size. The method, boiled down: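 HepG2 cells stably carrying the PXR-Luc reporter are cultured with 5% charcoal-stripped FBS and treated with compounds for 24hr. CellTiter-Fluor is added at 23hr and fluorescence is read after 1hr.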
A short description of test [9]: Caspase-3/7 induction in HepG2 cells by small molecules, qHTS assay (AID 1346978). Note: nearly all actives have a fitted effect of over 15% in size. The method, boiled down: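 Wild-type HepG2 cells, 2,000/well, settled 5 hr at 37 C and 5% CO2, then compound-treated for 17 hr; caspase-3/7 activity read by luminescent Caspase-Glo 3/7 after 30 min at room temperature.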
Test [10] is described as follows: Caspase-3/7 induction in CHO-K1 cells by small molecules, qHTS cell viability counter screen (AID 1346979). Note: nearly all actives have a fitted effect of over 35% in size. The method, boiled down: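 Seeding: 1,500 CHO-K1 cells/well. Rest: 5hr, 37C. Treatment: compounds in DMSO, 16hr. Read: CellTiter-Fluor, 1hr, fluorescence.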
Test [11] can be described thus: Caspase-3/7 induction in CHO-K1 cells by small molecules, qHTS assay (AID 1346980). Note: nearly all actives have a fitted effect of over 15% in size. The method, boiled down:
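Wild-type CHO-K1 cells exposed to compounds for 17hr at 37 C, 5% CO2. Caspase-3/7 activity then measured by Caspase-Glo 3/7 luminescence after 30min at room temperature.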

Test [12] can be described thus: Caspase-3/7 induction in HepG2 cells by small molecules, qHTS cell viability counter screen (AID 1346981). Note: series mostly up to about 92 µM; nearly all actives have a fitted effect of over 30% in size. The method, boiled down: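 Cell viability is measured as a cytotoxicity counter screen alongside the Caspase-Glo 3/7 readout in identical wells. Wild-type HepG2 cells are treated with test compounds for 16 hr at 37 C before CellTiter-Fluor addition and a 1-hr incubation.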

Test [13] addresses Nuclear receptor subfamily 1 group I member 2 (Homo sapiens) (UniProt O75469). Nature of the test: Human pregnane X receptor (PXR) small molecule agonists, qHTS assay (AID 1346982). Note: nearly all actives have a fitted effect of over 35% in size. The method, boiled down:
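Cells: HepG2 stably carrying PXR-Luc. Medium held 5% charcoal-stripped FBS. Compounds in DMSO added after 5 hr plating, incubated 24 hr, then luminescence quantified with ONE-Glo.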

Test [14] can be described thus: qHTS assay to identify small molecule antagonists of the TGF-beta/Smad signaling pathway - cell viability counter screen (AID 1346824). Note: nearly all actives have a fitted effect of over 50% in size. The method, boiled down:
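SBE-bla HEK 293T cells, incubated overnight, then compound plus 0.25 ng/mL TGF-beta1 (stock added) for 5 hr at 37 C. Viability was read in the same wells by CellTiter-Glo luminescence after 30 min at room temperature.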

Test [15] deals with Thyrotropin-releasing hormone receptor (Homo sapiens) (UniProt P34981). Nature of the test: qHTS assay to identify small molecule antagonists of the thyrotropin-releasing hormone receptor (TRHR) signaling pathway (AID 1346877; active = well fitted inhibition curve with a large enough effect in the repeat runs, not every such curve was filed as active; note: series mostly up to about 51 µM). The method, boiled down: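 Antagonism is measured as suppression of the calcium response to 1 nM TRH in TRHR-HEK293 cells that have been dye-loaded for 2 h at 37 °C after overnight plating. Each compound is tested at 15 concentrations in triplicate.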
Chain of Thyrotropin-releasing hormone receptor (Homo sapiens) (P34981 whole entry, looked up): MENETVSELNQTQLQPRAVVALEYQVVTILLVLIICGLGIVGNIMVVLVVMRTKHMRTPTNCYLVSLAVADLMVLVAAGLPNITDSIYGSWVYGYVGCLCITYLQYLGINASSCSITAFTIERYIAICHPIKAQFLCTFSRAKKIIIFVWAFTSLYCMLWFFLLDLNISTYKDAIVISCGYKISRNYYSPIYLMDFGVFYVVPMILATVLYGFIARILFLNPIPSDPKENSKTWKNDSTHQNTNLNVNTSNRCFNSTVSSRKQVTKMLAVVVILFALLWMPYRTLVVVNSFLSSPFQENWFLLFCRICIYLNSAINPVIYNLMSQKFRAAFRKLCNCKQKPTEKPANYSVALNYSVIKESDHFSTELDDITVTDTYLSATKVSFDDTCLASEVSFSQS

Test [16] shares this target. Nature of the test: qHTS assay to identify small molecule agonists of the thyrotropin-releasing hormone receptor (TRHR) signaling pathway (AID 1346891; calls by dose curve;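 note: HEK293 cells expressing TRHR with calcium dye readout; series mostly up to about 58 µM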). The method, boiled down:
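Kinetic fluorescence (3 min, 1 s intervals) reported intracellular calcium after compound transfer onto TRHR-Hek293 cells pre-loaded with dye for 2 h at 37 °C.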

Test [17] is described as follows: qHTS assay to identify small molecule antagonists of the progesterone receptor (PR) signaling pathway - cell viability counter screen (AID 1346798). Note: series mostly up to about 92 µM; nearly all actives have a fitted effect of over 50% in size. The method, boiled down:
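Viability was determined by ATP-based luminescence (CellTiter-Glo) in PR-UAS-bla HEK293T cells cultured in 2% charcoal-stripped serum and incubated 16 hr with compounds under R5020 stimulation.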

The target of test [18] is Nuclear receptor subfamily 1 group I member 2 (Rattus norvegicus) (UniProt Q9R1A7). Nature of the test: Rat pregnane X receptor (rPXR) activation by small molecules, qHTS assay (AID 1346983). Note: nearly all actives have a fitted effect of over 20% in size. Particulars: rPXR luciferase reporter cells, One-Glo luminescence, 24 h; max activation: active compounds read high. The method, boiled down: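 Cell-based rPXR activation assay: rPXR cells, 2,000 per well, rested 5hr at 37 C, then exposed to compounds in DMSO for 24 hr at 37 C. Luciferase activity read by One-Glo luminescence after 30 min at room temperature.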
Chain of Nuclear receptor subfamily 1 group I member 2 (Rattus norvegicus) (Q9R1A7 whole entry, looked up): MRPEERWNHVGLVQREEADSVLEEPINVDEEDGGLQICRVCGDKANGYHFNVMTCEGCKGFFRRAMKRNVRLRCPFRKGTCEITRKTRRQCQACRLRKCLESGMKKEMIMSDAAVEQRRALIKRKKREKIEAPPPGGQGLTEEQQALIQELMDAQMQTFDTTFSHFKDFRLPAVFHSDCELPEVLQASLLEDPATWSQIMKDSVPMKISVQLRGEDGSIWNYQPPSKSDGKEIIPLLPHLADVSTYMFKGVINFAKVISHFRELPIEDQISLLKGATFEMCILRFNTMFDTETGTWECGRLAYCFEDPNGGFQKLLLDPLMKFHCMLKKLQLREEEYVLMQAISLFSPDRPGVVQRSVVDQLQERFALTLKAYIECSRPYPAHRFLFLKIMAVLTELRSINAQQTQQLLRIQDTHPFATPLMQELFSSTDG

Test [19] has as its target Nuclear receptor subfamily 1 group I member 2 (Homo sapiens) (UniProt O75469). Nature of the test: CYP3A4 induction through human pregnane X receptor (PXR) by small molecules, qHTS assay (AID 1346984). Note: nearly all actives have a fitted effect of over 40% in size. The method, boiled down: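 Quantitative HTS in DPX-2 cells, i.e. HepG2 transfected with PXR response element and CYP3A4-promoter luciferase. Compounds in DMSO incubated 24hr at 37C; then P450-Glo CYP3A4 substrate, 3uM final, 3hr; One-Glo luminescence.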

Test [20] shares this target. Nature of the test: Human pregnane X receptor (PXR) activation by small molecules, qHTS assay (AID 1346985). Note: nearly all actives have a fitted effect of over 40% in size. The method, boiled down: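 DPX-2 cells (HepG2 co-transfected with a PXR response element and a CYP3A4-promoter luciferase construct) were seeded at 2,000 per well, rested 5 hr at 37C, then exposed to DMSO-dissolved compounds for 24 hr. Activation was read as luciferase luminescence.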

A number with no mark means an inactive call. Results filed as inconclusive are left out. The source made the active and inactive calls. Unless noted, calls come from the whole dose curve; as a rule, active = well fitted curve in the direction sought with a large enough effect in the repeat runs; inconclusive = weak or mixed curves; inactive = no such curve, though single readings can be large; an effect the other way counts as inactive or inconclusive.
% is set by controls: 0 for no effect and ±100 for the full control effect.

Chain of Progesterone receptor (Homo sapiens) (P06401 whole entry, looked up): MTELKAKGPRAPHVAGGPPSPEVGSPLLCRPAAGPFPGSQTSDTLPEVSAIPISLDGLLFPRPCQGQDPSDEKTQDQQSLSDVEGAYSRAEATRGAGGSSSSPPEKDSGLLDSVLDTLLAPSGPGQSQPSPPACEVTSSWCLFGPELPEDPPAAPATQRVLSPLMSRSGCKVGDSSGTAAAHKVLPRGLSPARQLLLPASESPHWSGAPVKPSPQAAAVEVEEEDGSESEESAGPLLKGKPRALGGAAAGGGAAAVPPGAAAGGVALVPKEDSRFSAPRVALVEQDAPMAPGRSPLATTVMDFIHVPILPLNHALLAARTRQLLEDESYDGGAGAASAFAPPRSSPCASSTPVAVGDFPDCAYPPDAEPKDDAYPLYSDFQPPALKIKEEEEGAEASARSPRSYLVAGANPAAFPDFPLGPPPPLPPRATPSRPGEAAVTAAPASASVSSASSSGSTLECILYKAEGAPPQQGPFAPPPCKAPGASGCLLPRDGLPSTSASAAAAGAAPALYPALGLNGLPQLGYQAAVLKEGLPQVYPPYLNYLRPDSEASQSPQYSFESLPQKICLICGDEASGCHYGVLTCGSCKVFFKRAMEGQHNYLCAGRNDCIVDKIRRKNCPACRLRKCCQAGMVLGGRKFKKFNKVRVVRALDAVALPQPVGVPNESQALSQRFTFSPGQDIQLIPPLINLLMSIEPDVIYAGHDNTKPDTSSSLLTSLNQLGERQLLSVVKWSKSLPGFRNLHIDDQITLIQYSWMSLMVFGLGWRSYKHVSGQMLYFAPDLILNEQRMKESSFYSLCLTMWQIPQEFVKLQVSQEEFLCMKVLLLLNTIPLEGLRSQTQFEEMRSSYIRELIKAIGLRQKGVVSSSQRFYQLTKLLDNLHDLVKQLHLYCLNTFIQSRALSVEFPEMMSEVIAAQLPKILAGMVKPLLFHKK
Chain of Thyrotropin receptor (Homo sapiens) (P16473 whole entry, looked up): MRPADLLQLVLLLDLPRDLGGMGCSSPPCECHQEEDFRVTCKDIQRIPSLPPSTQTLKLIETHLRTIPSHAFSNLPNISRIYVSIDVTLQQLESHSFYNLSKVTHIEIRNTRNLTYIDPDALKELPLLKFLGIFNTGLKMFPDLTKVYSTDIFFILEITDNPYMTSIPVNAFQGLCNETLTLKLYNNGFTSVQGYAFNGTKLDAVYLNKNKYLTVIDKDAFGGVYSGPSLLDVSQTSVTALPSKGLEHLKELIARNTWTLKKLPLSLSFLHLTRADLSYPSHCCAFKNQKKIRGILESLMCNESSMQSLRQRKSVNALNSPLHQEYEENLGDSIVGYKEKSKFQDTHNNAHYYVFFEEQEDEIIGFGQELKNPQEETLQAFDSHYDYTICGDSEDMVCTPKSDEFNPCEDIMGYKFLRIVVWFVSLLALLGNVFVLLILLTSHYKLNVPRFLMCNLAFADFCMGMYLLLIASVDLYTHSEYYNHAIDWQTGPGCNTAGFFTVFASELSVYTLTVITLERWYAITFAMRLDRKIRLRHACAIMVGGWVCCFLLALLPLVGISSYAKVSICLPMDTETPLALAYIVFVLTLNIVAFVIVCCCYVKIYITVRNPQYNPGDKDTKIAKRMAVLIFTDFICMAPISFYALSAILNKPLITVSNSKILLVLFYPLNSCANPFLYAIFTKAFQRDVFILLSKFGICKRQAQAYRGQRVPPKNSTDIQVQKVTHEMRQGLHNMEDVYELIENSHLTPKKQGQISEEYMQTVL
Chain of Nuclear receptor subfamily 1 group I member 2 (Homo sapiens) (O75469 whole entry, looked up): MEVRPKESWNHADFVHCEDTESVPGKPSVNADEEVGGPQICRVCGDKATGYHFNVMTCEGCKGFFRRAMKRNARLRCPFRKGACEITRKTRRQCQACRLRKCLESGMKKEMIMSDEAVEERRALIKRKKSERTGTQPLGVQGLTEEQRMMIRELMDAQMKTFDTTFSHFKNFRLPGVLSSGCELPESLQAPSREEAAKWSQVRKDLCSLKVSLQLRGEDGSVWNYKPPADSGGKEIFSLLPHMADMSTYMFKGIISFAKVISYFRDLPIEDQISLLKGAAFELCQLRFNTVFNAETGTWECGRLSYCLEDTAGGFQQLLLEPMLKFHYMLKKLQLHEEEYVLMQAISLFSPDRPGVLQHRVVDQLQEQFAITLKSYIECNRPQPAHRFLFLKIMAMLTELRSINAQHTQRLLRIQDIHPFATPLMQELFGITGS

Regarding `COc1ccc(NC(C)=O)cc1`, the Potency result in [1], in test [3], in test [4], in test [5], in test [8] and in [10] was “inactive” in each case. The Potency entry in [13] is “inactive”. Besides, the result in test [2], in test [6], in test [7], in test [9], in [11] and in test [12] was inactive.

As to `CCCCCCCCCCCCI`, the Potency result in test [1], in test [3], in test [4], in [5], in [8] and in test [10] was “inactive” throughout. Further, in test [13], the Potency entry was “inactive”. Besides, the result in test [2], in test [14], in test [6], in [7], in test [15] and in test [16] was inactive. Moreover, the molecule was called inactive in test [9], in [11] and in [12].

Take `CCc1cc(S(=O)(=O)O)c2cc(C(C)C)cccc1-2`: the Potency result in test [1], in [3], in test [4], in test [17], in [8] and in [10] was “inactive” throughout. Moreover, the Potency result in test [13] was “inactive”. Moreover, the result in test [2], in test [14], in test [6], in test [7], in test [15] and in test [16] was inactive. Moreover, the molecule was called inactive in test [9], in test [11] and in test [12].

For the molecule `CCCCCCCCCCCCCCCCCC(=O)OCCCCCCCCCCCCCC(C)C`, the Potency result in test [1], in test [3], in [4], in test [17], in [8] and in [10] was “inactive” throughout. Further, the Potency result in [13] was “inactive”. Moreover, the result in [2], in test [14], in [6], in test [7], in test [15] and in test [16] was inactive. Besides, the outcome in test [9], in test [11] and in test [12] was inactive.

`C#CC(O)CCCCC` (stereo unspecified): the Potency entry in test [1], in [4], in test [8], in test [10] and in test [13] was “inactive” in each case. For the same molecule, the result in [2], in test [14], in [6], in test [7], in test [9] and in [11] was inactive. Besides, the molecule was called inactive in [12]. The Potency in test [3] is 27.5 µM (active).

For the molecule `CCCC(C)C(=O)O` (stereo unspecified), the Potency result in [1], in test [3], in test [4], in test [8], in test [10] and in test [13] was “inactive” each time. Also, the result in [2], in test [6], in test [7], in [15], in test [16] and in [9] was inactive. The molecule was classed as inactive in test [11] and in test [12].

Take `Cc1cc(C)cc(OCC2CNC(=O)O2)c1` (stereo unspecified): the Potency result in test [1], in test [3], in [17], in test [5], in [8] and in test [10] was “inactive” throughout. Moreover, the Potency result in test [13], in test [19] and in test [20] was “inactive” each time. Besides, the result in test [2], in test [14], in [6], in [7], in [9] and in test [11] was inactive. Besides, the result in test [12] was inactive. Moreover, the max activation in test [18] was -2.51%.

In the case of `C=CC(=O)N1CCOCC1`, the Potency entry in [1], in test [3], in [4], in test [5], in test [8] and in [10] was “inactive” in each case. In test [13], the Potency entry is “inactive”. Also, the outcome in [2], in test [14], in [6], in test [7], in test [15] and in test [16] was inactive. For the same molecule, the outcome in test [9], in test [11] and in test [12] was inactive.
